What all share (format): functional
In test [1] the test system is Plasmodium falciparum. The test is described as follows: GSK_TCMDC: Inhibition of Plasmodium falciparum 3D7 in whole red blood cells, using parasite LDH activity as an index of growth. Test compounds present at 2uM.
The subject of test [2] is Plasmodium falciparum. The test is described as follows: GSK_TCMDC: Inhibition of Plasmodium falciparum Dd2 in whole red blood cells, using parasite LDH activity as an index of growth. Test compounds present at 2uM.
Test [3] relates to HepG2. The test can be described thus: GSK_TCMDC: Percent inhibition of human HepG2 cell line. Test compounds present at 10uM.

In general, Inhibition refers to the percentage by which the read-out fell short of the control. Low values mean a weak effect, high ones a strong effect.

As for `CN(C)CCNCc1nc(-c2ccc3c(Nc4ccc(Cl)cc4F)ccnc3c2)cs1`, the Inhibition came to 100% in test [1], 100% in test [2] and 0% in test [3].
As to `CC(=O)Nc1ccc(OCCCCN(Cc2ccccc2OC(F)(F)F)c2ccc(C(F)(F)F)c(C#N)c2)c(Cl)c1`, the Inhibition in test [1] is reported as 89%; in test [2], 96%; in test [3], 11%.
The like results for `O=C(Nc1cccc(Cl)c1)c1cnc(N2CCN(c3ccncc3)CC2)c(Cl)c1.O=C(O)C(F)(F)F` were, in that order, 100%, 97% and 54%.
On the same counts, the results for `O=C(C=Cc1ccc(Cl)c(Cl)c1)NCCCCCN1CCC(CCCNS(=O)(=O)c2cccc(C(F)(F)F)c2)CC1` are 100%, 59% and 99%.
For `Cc1cc(N[C@@H](Cc2ccccc2)C(=O)NC2CCCC2)nc(NCCCOC(C)C)n1.O=C(O)C(F)(F)F`, the values for the Inhibition in test [1], in test [2] and in test [3] were 92%, 43% and 0%, respectively.
The like results for `Cl.Nc1nc(N)c2c(ccc3c2ccn3CCCC2CCCNC2)n1` (configuration not stated) were, in that order, 98%, 55% and 67%.
The like results for `O=C(/C=C/c1ccc(Cl)c(Cl)c1)NCCCCCN1CCC(CCNC(=O)c2snnc2-c2ccccc2)CC1` were, in that order, 89%, 1% and 54%.
On the same counts, the results for `COc1ccc2nccc(N3CCN(CCNCc4ccc5c(n4)NC(=O)CO5)CC3)c2n1.Cl` are 98%, 12% and 10%.
With `Cc1cc(=NN=Cc2cccc(F)c2)c2cc(F)ccc2[nH]1`, the results for the Inhibition in test [1], in test [2] and in test [3] were 100%, 99% and 7%, respectively.
Turning to `CCCN1CCN(Cc2ccc(C(=O)Nc3ccc(Cl)cc3)cc2)CC1.O=C(O)C(F)(F)F`, the Inhibition in test [1] was 94%; in test [2], 14%; in test [3], 48%.
For `Cn1c(NC(=O)C2CCC(CNC(=O)c3ccc(O)c(-c4cccc([N+](=O)[O-])c4)c3)CC2)nc2ccccc21` (configuration not stated), the Inhibition was 95% in test [1], 97% in test [2] and 6% in test [3].
On the same counts, the results for `CCC[C@@H]([C@@H](CC(C)C)C(=O)N[C@H](C(=O)Nc1nccs1)C(C)(C)SCCNC(=O)OCC)N(O)C=O` are 95%, 97% and 0%.
In the case of `Cc1ccc(NC(C)C(=O)Nc2ccccc2)cc1S(=O)(=O)N1CCCCCC1` (configuration not stated), the Inhibition in test [1] came to 99%; in test [2], 97%; in test [3] it was 12%.
For the compound `Cl.N#Cc1ccc2c(c1)CCN(CCC1CCC(NC(=O)c3ccc(-c4ccccc4)s3)CC1)CC2` (configuration not stated), the Inhibition in test [1] stood at 99%; in test [2], 36%; in test [3] it was 6%.
As for `COc1cc(C(=O)NC2CC(C)(C)N(C)C(C)(C)C2)ccc1-c1nc2cc(Cl)c(Cl)cc2[nH]1`, the Inhibition in test [1] is listed as 100%; in test [2] it was 99%; in test [3], 69%.
On the same counts, the results for `Cc1cc2nc(-c3cccc(C(=O)NC4CCN(Cc5ccccc5)CC4)c3)[nH]c2cc1C` are 100%, 13% and 32%.
On to `N#Cc1ccc(CN2CCC(Oc3ccc(NC(=O)c4ccccc4)cc3Cl)CC2)cc1.O=C(O)C(F)(F)F`, for which the Inhibition in test [1] is 84%; in test [2], 65%; in test [3], 21%.
On the same counts, the results for `O=C(Nc1nc(-c2ccccn2)cs1)c1ccc(S(=O)(=O)N2CCc3ccccc32)cc1` are 89%, 15% and 47%.
For `CC(C)(C)c1cc(C(=O)Nc2cccnc2)cc(C(=O)Nc2cccnc2)c1`, the Inhibition was found to be 95% in test [1], 35% in test [2] and 0% in test [3].
On the same counts, the results for `Cc1noc(C)c1-c1cccc(CNCc2cccc(-c3ccc(-c4nc5cc(C(F)(F)F)ccc5[nH]4)s3)c2)c1.O=C(O)C(F)(F)F` are 100%, 95% and 23%.
In the case of `COc1ccc(S(=O)(=O)N(CC(=O)NN=C(C)c2cccs2)c2cc(C)cc(C)c2)cc1OC`, the figures for the Inhibition in test [1], in test [2] and in test [3] were 97%, 43% and 12%, respectively.
The like results for `C[C@H](Cc1ccc(Oc2ccc(C[C@@H](C)NC[C@H](O)c3cccc(Cl)c3)cc2)cc1)NC[C@H](O)c1cccc(Cl)c1.Cl` were, in that order, 100%, 96% and 99%.
For the compound `Cc1cc(NC(=O)Nc2ccc3sccc3c2)c2ccccc2n1`, the Inhibition came out at 99% in test [1], 57% in test [2] and 41% in test [3].
With `CCOC(=O)c1cn(CC)c2cc(N3CCCCCC3)c(F)cc2c1=O`, the Inhibition stood at 94% in test [1], 89% in test [2] and 0% in test [3].
For `N#Cc1ccc(N(CCOc2ccc(Cl)cc2)Cc2ccccc2C(F)(F)F)cc1C(F)(F)F`, the values for the Inhibition in test [1], in test [2] and in test [3] were 91%, 64% and 3%, respectively.
On the same counts, the results for `CCc1cc(-c2onc(C(F)(F)F)c2-c2ccccc2)c(O)cc1OC` are 98%, 73% and 16%.
In the case of `O=C(O)C(F)(F)F.Oc1ccc(CCNc2nc(NCc3cccc(-c4cc(C(F)(F)F)ccc4Cl)c3)nc(N3CCNCC3)n2)cc1`, the results for the Inhibition in test [1], in test [2] and in test [3] were 90%, 8% and 33%, respectively.
As for `COc1cc2nccc(Nc3ccc4c(cnn4Cc4ccccc4F)c3)c2cc1OC.Cl`, the Inhibition in test [1] is 100%; in test [2], 91%; in test [3], 55%.
With `CCCCCN1CCCN(Cc2cccc(NC(=O)c3ccc4ccccc4c3)c2)CC1.O=C(O)C(F)(F)F`, the Inhibition amounted to 86% in test [1], 16% in test [2] and 27% in test [3].
`CCc1ccc(NC(=O)c2ccc(CN3CCCN(CC4CCCCC4)CC3)cc2)cc1.O=C(O)C(F)(F)F`: the Inhibition in test [1] turned out to be 96%; in test [2], 48%; in test [3], 48%.
`CC(=O)Nc1ccc(CN2CCC(NC(=O)c3ccc(-c4cccc(Cl)c4)s3)CC2)cc1.O=C(O)C(F)(F)F`: the results for the Inhibition in test [1], in test [2] and in test [3] were 97%, 59% and 34%, respectively.
On the same counts, the results for `COc1ccc(C2C(C(=O)Nc3ccc4c(c3)OCO4)c3cc(OC)c(OC)cc3C(=O)N2C)cc1` (configuration not stated) are 89%, 54% and 12%.
The like results for `O=C(O)C(F)(F)F.OCC1CCN(Cc2ccc(-c3cccc(-c4nc5cc(F)ccc5[nH]4)c3)cc2)CC1` were, in that order, 100%, 25% and 14%.
The like results for `CC1CCN(CC[C@H]2CCCN2S(=O)(=O)c2cccc(NC(=O)c3ccc(-c4ccccc4)cc3)c2)CC1` were, in that order, 87%, 36% and 38%.
`O=C(NCc1ccc(F)cc1)Nc1ccc(-c2ccc(-c3nc4ccccc4[nH]3)cc2)cc1`: the Inhibition in test [1] was found to be 100%; in test [2], 98%; in test [3], 43%.
Consider `CN1CCCN(c2ccnc3cc4c(cc23)N(C(=O)c2ccc(C(F)(F)F)cc2)CC4)CC1.Cl`, for which the Inhibition in test [1] is reported as 100%; in test [2], 63%; in test [3] it was 10%.
For `N#Cc1cccc(NC(=O)NC2CCN(CCCCCNC(=O)/C=C/c3ccc(Cl)c(Cl)c3)CC2)c1`, the Inhibition in test [1] is 100%; in test [2], 7%; in test [3], 31%.
`CC(C)(C)CCN1CCC(NC(=O)c2ccc(-c3cccc(C(F)(F)F)c3)s2)CC1.O=C(O)C(F)(F)F`: the Inhibition is recorded as 93% in test [1], 88% in test [2] and 95% in test [3].
Turning to `CS(=O)(=O)c1ccc2c(c1)CCN(CCC1CCC(NC(=O)C(=Cc3cccc(C#N)c3)c3ccc(-c4ccccc4)cc3)CC1)CC2` (configuration not stated), the Inhibition is 99% in test [1], 13% in test [2] and 24% in test [3].
On the same counts, the results for `COc1ccc(CC(=O)NC(CCCN2CCC(c3ccccc3)CC2)c2ccc(Cl)c(Cl)c2)cc1OC` (configuration not stated) are 82%, 57% and 28%.
The like results for `Cc1cc(N2CCCC2)nc(Nc2ccc(NC(=O)C3CCCC3)cc2)n1` were, in that order, 100%, 81% and 27%.
For the compound `Cc1cc(C)c2nc(N3CCC(C(=O)NCCCN4CCC(N5CCCCC5)CC4)CC3)sc2c1`, the figures for the Inhibition in test [1], in test [2] and in test [3] were 99%, 34% and 99%, respectively.
As to `O=[N+]([O-])c1cccc(C(Nc2ccccn2)c2ccc3cccnc3c2O)c1` (configuration not stated), the Inhibition in test [1] was 86%; in test [2], 29%; in test [3] it was 53%.
The like results for `COc1cc2nc(N3CCC(CNC(=O)c4ccc(-c5ccc(C#N)cc5)cc4)CC3)nc(N)c2cc1OC` were, in that order, 100%, 99% and 21%.
For the compound `COc1ccc(Nc2ncc(C#N)c(Nc3ccccc3C(N)=O)n2)cc1N1CCN(C)CC1.Cl`, the figures for the Inhibition in test [1], in test [2] and in test [3] were 93%, 97% and 56%, respectively.
The like results for `O=C(c1cccc(Cl)c1)N1CCN(c2ccc([N+](=O)[O-])c(NC3CC3)c2)CC1` were, in that order, 100%, 79% and 11%.
On the same counts, the results for `CC(C)c1ccc(NC(=O)c2ccc(C(=O)NC3CCN(Cc4ccsc4)C3)cc2)cc1.O=C(O)C(F)(F)F` (configuration not stated) are 82%, 28% and 17%.
Consider `CO/C(=C\C=C/c1cc2cc(Cl)c(Cl)cc2[nH]1)C(=O)NC1CC(C)(C)N(C)C(C)(C)C1`, for which the results for the Inhibition in test [1], in test [2] and in test [3] were 93%, 34% and 65%, respectively.
The like results for `Cc1noc(C)c1-c1cccc(CNCc2cccc(-c3cccc(-c4nc5cc(F)ccc5[nH]4)c3)c2)c1.O=C(O)C(F)(F)F` were, in that order, 100%, 73% and 18%.
The like results for `Cc1cc(N/N=C/c2ccccc2[N+](=O)[O-])c2cc(C(F)(F)F)ccc2n1` were, in that order, 97%, 39% and 0%.
On the same counts, the results for `CCCCCc1cc(O)c2c(c1)OC(C)(C)C=C2C1=CCN(Cc2ccsc2)CC1` are 98%, 48% and 20%.
`CCc1cn(C)c2c(N3CCCC3=O)cc(C(=O)N[C@@H](Cc3ccccc3)[C@H](O)CNC(C)(C)c3cccc(OC)c3)cc12`: the results for the Inhibition in test [1], in test [2] and in test [3] were 95%, 99% and 9%, respectively.
On the same counts, the results for `Cl.NCCCOc1cnc(-c2ccccc2)c2nc(-c3nonc3N)n(CCc3ccccc3)c12` are 93%, 86% and 56%.
The like results for `COc1ccc(C=NNc2nc(O)cc(-c3ccccc3)n2)cc1OC` were, in that order, 92%, 93% and 22%.
On to `O=C(O)C(F)(F)F.O=S(=O)(NCCN1CCCC1)c1ccc(-c2ccc(CNC3Cc4ccccc4C3)cc2)s1`, for which the Inhibition in test [1] turned out to be 100%; in test [2] it was 97%; in test [3], 47%.
For `Cc1nc(-c2nc(NCCc3cnccn3)ncc2-c2ccsc2)sc1C`, the values for the Inhibition in test [1], in test [2] and in test [3] were 98%, 40% and 0%, respectively.
With `O=C(/C=C/c1ccc(Cl)c(Cl)c1)NCCCCCCN1CCN(C(=O)Nc2ccc(OC(F)F)cc2)CC1`, the Inhibition in test [1] was 91%; in test [2], 15%; in test [3], 44%.
The like results for `COc1ccc2nc(-c3cc(-c4ccc(NC(=O)C(C)C)cc4)cnc3N)[nH]c2c1` were, in that order, 100%, 47% and 43%.
Consider `Cc1cccc2nc(-c3ccc(-c4cccc(CNCCNC(=O)c5ccnn5C)c4)s3)[nH]c12.O=C(O)C(F)(F)F`, for which the Inhibition in test [1] was 100%; in test [2], 87%; in test [3] it was 17%.

The record behind these values is ChEMBL document CHEMBL1157539, “Thousands of chemical starting points for antimalarial lead identification” (Nature, 2010).
